Reference: the supplement of paper PMC8699584
Values joined by “and” are separate entries in the source; they are usually repeats but may differ in a detail not shown here. Equal entries are not always repeated. Structures can show the parent of a compound that is named as a salt. ± gives the standard deviation of the averaged measurements.

Tests used:
Molm13 = experiment: cell viability relative to DMSO control (bortezomib = 0%); higher = less growth inhibition; details: 10 nM; 72 h
Procedure, shortened: (§1)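 Acute myeloid leukemia cells were plated at 1000 cells per well in 50 µL onto a 679-compound library of approved and investigational agents in 384-well plates and exposed to a single 10 nM dose for 72 h, in duplicate. Cell viability was measured by CellTiter-Glo luminescence on an EnVision reader. Readings were scaled to percentages by per-plate linear regression, with DMSO-treated cells set at 100% and positive-control-treated cells at 0%.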

Mv4-11 = experiment: as above; details: 10 nM; 72 h
Procedure, shortened: as §1

SMILES | cell viability (Molm13) | cell viability (Mv4-11)
COC1=CC(=O)c2ccccc2C1=O [2-Methoxy-1,4-naphthoquinone] | 94.66 ± 0.11% | 98.6 ± 9.1%
NC(=O)c1ccc(NC(=O)NCc2cccc(C(=O)Nc3ccc4c(c3)CNCC4)c2)cc1 | 117 ± 25% | 119 ± 19%
CN(C)Cc1cccc(N/C(=C2\C(=O)Nc3cc(C(N)=O)ccc32)c2ccccc2)c1 | 114 ± 4.6% | 134 ± 3.4%
CS(=O)(=O)CCNCc1ccc(-c2ccc3ncnc(Nc4ccc(OCc5cccc(F)c5)c(Cl)c4)c3c2)o1 | 103 ± 8.2% | 108 ± 9%
Nc1cc(C(F)(F)F)c(-c2nc(N3CCOCC3)nc(N3CCOCC3)n2)cn1 | 94.3 ± 30% | 109 ± 5.2%
O=C(Nc1ccc(OC(F)(F)F)cc1)c1sccc1NCc1ccnc2ccccc12 | 111 ± 3.1% | 109 ± 6%
O=C(O)c1ccc2nc(-c3ccccc3)c(-c3ccccc3)nc2c1 | 98.2 ± 15% | 111.7 ± 0.8%
N#CC(=C(/N)Sc1ccccc1N)/C(C#N)=C(\N)Sc1ccccc1N | 99.3 ± 16% | 104 ± 7%
Cc1oncc1C(=O)Nc1ccc(C(F)(F)F)cc1 [Leflunomide] | 91.3 ± 23% | 118 ± 29%
N#CC(=C(/N)Sc1ccccc1N)/C(C#N)=C(/N)Sc1ccccc1N | 104 ± 12% | 129 ± 2.2%
c1ccc(-c2[nH]ncc2-c2ccnc3ccccc23)nc1 | 102% and 105% | 111% and 113%
C=CC(=O)N1CCC(Oc2cc3c(Nc4ccc(Cl)c(Cl)c4F)ncnc3cc2OC)CC1 [Poziotinib (HM781-36B)] | 111.4 ± 0.44% | 113 ± 10%
O=C1Nc2ccc(CN3C(=O)CSC3=O)cc2/C1=C/c1cc(CN2CCOCC2)c[nH]1 | 92.3 ± 7.1% | 110 ± 8.4%
COc1cc2ncnc(Oc3ccc(CC(=O)Nc4cnn(C(C)C)c4)cc3)c2cc1OC | 24.8 ± 4.2% | 29.8 ± 2.1%
Cn1cc(-c2ccc3c(c2)CCN3C(=O)Cc2cccc(C(F)(F)F)c2)c2c(N)ncnc21 | 105 ± 4.7% | 108 ± 18%
O=C(Nc1ccc(CN2CCOCC2)cc1)c1ccc(-c2cccc(Cl)c2)o1 | 113 ± 2.9% | 120 ± 6%
COc1cc2nccc(Oc3ccc(NC(=O)C4(C(=O)Nc5ccc(F)cc5)CC4)cc3)c2cc1OC | 29.6 ± 16% | 44.5 ± 3.8%
NS(=O)(=O)c1ccc(Nc2nc(OCC3CCCCC3)c3[nH]cnc3n2)cc1 | 104 ± 34% | 109 ± 13%
Cn1sc(=O)n(Cc2ccccc2)c1=O | 90.9 ± 6.1% | 108 ± 21%

SMILES | cell viability (Molm13) | cell viability (Mv4-11)
Cc1cnc(Nc2ccc(OCCN3CCCC3)cc2)nc1Nc1cccc(S(=O)(=O)NC(C)(C)C)c1 | 86.3 ± 1.3% | 92.97 ± 0.82%
CCC(=O)N1CCN(c2ccc(-n3c(=O)ccc4cnc5ccc(-c6cnc7ccccc7c6)cc5c43)cc2C(F)(F)F)CC1 [Torin 1] | 104 ± 4.5% | 108 ± 6.9%
CNC(=O)c1ccccc1Sc1ccc2c(/C=C/c3ccccn3)n[nH]c2c1 [Axitinib] | 120 ± 7% | 118 ± 10%
O=c1cc(N2CCOCC2)oc2c(-c3cccc4c3sc3ccccc34)cccc12 | 108 ± 5.3% | 108 ± 8.2%
Cc1ccc(NC(=O)c2cccc(N(C)C)c2)cc1NC(=O)c1ccc(O)cc1 | 94.6 ± 6% | 103 ± 5.7%
Nc1nccc(Oc2ccc(NC(=O)c3c[nH]cc(-c4ccc(F)cc4)c3=O)cc2F)c1Cl | 60.9 ± 5.7% | 83.1 ± 3.7%
Cc1ccc(F)c(NC(=O)Nc2ccc(-c3cccc4[nH]nc(N)c34)cc2)c1 [Linifanib (ABT-869)] | 61.8 ± 4% | 73.9 ± 13%
CCCC(CCC)C(=O)O [Valproic Acid (sodium salt)] | 100 ± 10% | 104 ± 10%
CC(C)(C)Cn1c(N)nc2ccc(-c3[nH]c(C(C)(C)C)nc3-c3ccc(F)cc3)nc21 | 100 ± 12% | 84.9 ± 21%
COc1cc2ncnc(Nc3ccc(F)c(Cl)c3)c2cc1OCCCN1CCOCC1 [Gefitinib (ZD1839)] | 110 ± 23% | 116 ± 1.7%
N#CC(=Cc1ccc2[nH]ccc2c1)C(N)=C(C#N)C#N | 104 ± 20% | 103.5 ± 0.36%
O=C(NOC[C@H](O)CO)c1ccc(F)c(F)c1Nc1ccc(I)cc1F | 89.4% and 96.2% | 95.5% and 86.8%
CC(=O)CC(c1ccccc1)c1c(O)c2ccccc2oc1=O (stereo unspecified) [Warfarin] | 109 ± 8.2% | 103 ± 7%
O=C1NCCCc2c1oc1ccc(O)cc21 | 107 ± 1.9% | 104 ± 3.1%
COc1cc2ncn(-c3cc(OCc4ccccc4S(C)(=O)=O)c(C#N)s3)c2cc1OC | 83.4 ± 8.5% | 104 ± 5.9%
CO[C@@H]1[C@H](N(C)C(=O)c2ccccc2)C[C@H]2O[C@]1(C)n1c3ccccc3c3c4c(c5c6ccccc6n2c5c31)C(=O)NC4 | 76.2 ± 3% | 87.82 ± 0.66%
Nc1nc(N)c2nc(-c3cccc(O)c3)c(-c3cccc(O)c3)nc2n1 | 96.7 ± 5% | 120 ± 11%
O=c1cc(-c2cccc3c2Sc2ccccc2S3)oc(N2CCOCC2)c1 | 104 ± 4.7% | 103 ± 28%
S=C(NCc1ccc2c(c1)OCO2)N1CCN(c2ncnc3c2oc2ccccc23)CC1 [Amuvatinib(MP470)] | 101 ± 10% | 103 ± 15%
